# Bioassay records deposited in PubChem BioAssay by several laboratories.
# Hits are enriched below; roughly 2.2% of the tested compounds scored in any of these assays.
# Ba/F3 V617F tox: lowers viability of Ba/F3 cells expressing EpoR and JAK2V617F; ATP luminescence; inhibition, % at 5.6 µM; actives 1.1% (n = 220,000);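 active = inhibition above the campaign mean plus 3 SD over all tested compounds, cut at about 24% in these data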;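 note: cytokine-independent growth of Ba/F3 cells driven by EpoR plus mutant JAK2; 0% = DMSO-treated cells and 100% = JAK inhibitor I control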
# KLF5 inh: suppresses KLF5 promoter-driven expression | DLD-1 KLF5 promoter-luciferase reporter, luminescence | inhibition, % at 5 µM | actives 0.23% (n = 290,000);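 active = inhibition above a per-plate limit of that plate's mean compound inhibition plus 3 SD, cut at about 60% in these data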;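 note: 0% = DMSO wells and 100% = LY294002 at 200 µM; higher means less KLF5 promoter-driven luciferase light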
# aSyn 5UTR inh: 5' untranslated region of α-synuclein, MLPCN primary screen; actives 0.82% (n = 300,000); inhibition, % (tested at 7.5 µM); alpha-synuclein 5'UTR reporter, inhibitor activity; AID 1813; in the data active = inhibition above about 60%; inconclusive = no clear call, values can overlap the other calls;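 note: H4 neuroglioblastoma cells stably carrying SNCA 5'UTR luciferase fusion; 0% = DMSO wells and 100% = positive control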
# IEC-6 cytotox: kills IEC-6 intestinal cells in KLF5 counter-screen; IEC-6 cytotoxicity, luminescence viability; actives 0.78% (n = 290,000); inhibition, % at 5 µM;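 note: 0% = plate median of test compound wells and 100% = cytotoxic reference compound wells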
# APP transl inh: APP translation inhibition; SH-SY5Y APP 5'UTR-luciferase reporter, luminescence; inhibition, % at 2 µM; actives 0.82% (n = 190,000);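 active = inhibition above a set limit, derived from the sample mean plus 3 SD, cut at about 45% in these data; inconclusive = one replicate passes the limit while the other fails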
# BaF3 tox: reduces parental Ba/F3 cell viability, JAK2V617F counter-screen; CellTiter-Glo ATP luminescence; inhibition, % at 5.6 µM; actives 1.1% (n = 220,000); AID 1486;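 active = inhibition above a per-campaign cutoff, the mean inhibition of all tested compounds plus 3 SD, cut at about 27% in these data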;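 note: 0% = DMSO wells and 100% = JAK Inhibitor I control wells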
# IEC-6 cytotox cf: IEC-6 cytotoxicity, confirmation assay. IEC-6 rat intestinal epithelial viability, luminescence. shares compounds with IEC-6 cytotox. inhibition, % at 5 µM. actives 63% (n = 1,900);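 note: 0% = vehicle and 100% = reference cytotoxic drug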
# An asterisk follows results filed as active; ? = inconclusive; . = not tested or not shown. Cut-off read from the data, not from the text of the source, unless noted: active = inhibition above about 22%; inactive = the rest.
SMILES,Ba/F3 V617F tox,KLF5 inh,aSyn 5UTR inh,IEC-6 cytotox,APP transl inh,BaF3 tox,IEC-6 cytotox cf
COc1ccc(C(=O)c2ccc(OC)cc2OC)cc1,3.4,28.2,-30.6,25.2*,.,-1.6,13.6
COc1ccccc1NC1CCCCC1NS(=O)(=O)c1ccccc1 (configuration not stated),.,-9.9,0.6,-5.2,.,.,.
CCC1(c2ccccc2)NC(=O)N(CC(=O)NNC(=O)c2ccoc2C)C1=O (configuration not stated),.,.,-11.5,.,.,.,.
COc1cccc(-n2c(-c3ccc4[nH]c(C)c(C)c4c3)n[nH]c2=S)c1,3.9,-25.2,3.9,48.3*,-2.2,6.2,45.6*
CCOc1ccc(CCN2C(=O)C(=O)N([C@H](CCCN(C)Cc3ccccc3)CNCc3ccccc3)C[C@@H]2C(C)C)cc1,.,.,-8.1,.,.,.,.
CC1=CC(=C2C(=O)c3ccccc3C2=O)C=C(C)N1C,2.9,-124.5,-132.1,-0.9,-48.3,8.8,.
Cc1ccccc1Oc1nc2c(C)cccn2c(=O)c1/C=C(\C#N)C(=O)NC1CCS(=O)(=O)C1 (configuration not stated),-6.3,10.6,20.8,55.2*,.,-0.4,29.3*
COc1cc(O)c2c(=O)cc(-c3ccccc3)oc2c1,-2.1,-52.6,-144.9,-3.4,-43.5,-7.1,.
O=C(O)C(C(O)c1ccccc1)[n+]1ccccc1 (configuration not stated),.,.,2.2,.,.,.,.
C/C(=N\NC(=O)c1ccc(Cl)c(Cl)c1)c1ccccn1,.,49.6,28.0,41.5*,.,.,96.6*
CCOc1cc(/C=N/Nc2cc(C)nc(-n3nc(C)cc3C)n2)ccc1O,-1.2,3.6,68.3*,53.5*,.,-1.5,16.2
O=C(N/N=C(\c1ccccc1)c1ccccn1)c1ccccc1Cl,.,53.3,67.5*,95.1*,.,.,58.4*
O=C1Nc2ccccc2C1=O,.,.,-24.2,.,.,.,.
O=c1[nH]cc(O)c(=O)[nH]1,3.6,3.5,19.3,0.5,.,-2.9,.
CCOC(=O)Nc1nc(-c2ccccc2)c(C(=O)c2ccc(Cl)cc2)s1,72.7*,59.1,113.7*,86.2*,94.1*,77.4*,57.3*
O=[N+]([O-])c1cc([N+](=O)[O-])c2cc3ccccc3nc2c1,.,3.0,-176.0,45.8*,.,.,11.6
O=C(OCC(=O)N1CCCC1=O)c1nc(Cl)c(Cl)c(Cl)c1Cl,.,5.3,-131.2,41.7*,.,.,5.3
COc1ccc(CC(=O)N2N=C(c3ccncc3)CC2(O)C(F)(F)F)cc1 (configuration not stated),4.8,28.0,-30.3,24.5*,2.1,24.8,29.9*
COc1cc(/C=N/Nc2snc(SC)c2C#N)ccc1O,73.3*,20.1,-49.1,45.1*,82.9*,61.5*,44.9*
COCC(C)(C)COS(N)(=O)=O,.,-16.5,10.6,-8.2,.,.,.
COc1ccccc1C(=O)NC(=O)COC(=O)c1ccc(C)o1,.,.,13.8,.,.,.,.
COc1ccc(C(NC(C)=O)c2cc(Cl)c3cccnc3c2O)cc1 (configuration not stated),.,75.3*,75.9*,54.0*,.,.,56.3*
CN1CCN(C(=O)/C(=C/c2ccc([N+](=O)[O-])cc2)NC(=O)c2ccccc2)CC1,.,-19.1,6.6,-3.1,.,.,.
Cc1ccc(NC(=O)c2nsc(Cl)c2Cl)cc1,2.1,-131.4,-112.7,24.4*,.,-3.0,-4.2
COc1ccc(OC)c(C(=O)c2ccc(C(=O)c3cc(OC)ccc3OC)cc2)c1,-4.2,-37.7,17.4,1.6,-1.1,0.2,.
SMILES,Ba/F3 V617F tox,KLF5 inh,aSyn 5UTR inh,IEC-6 cytotox,APP transl inh,BaF3 tox,IEC-6 cytotox cf
O=C(Nc1nc(NC(=O)c2ccco2)n(-c2ccccc2)n1)c1ccccc1,36.0*,47.9,79.0*,26.2*,46.0*,50.9*,41.1*
CCOc1ccc(/C=C(/NC(=O)c2ccc(Cl)cc2)C(=O)O)cc1OCC,-4.2,9.7,-86.2,3.8,.,-0.8,.
NC(N)=Nc1ccc(N=C(N)N)cc1,-3.3,-8.9,-2.7,97.2*,.,3.2,97.7*
COc1cc2ncnc(NCc3ccccc3)c2cc1OC,1.1,6.2,14.5,26.2*,-2.4,5.2,30.1*
O=S(=O)(Nc1ccc(-c2cn3c(n2)SCC3)cc1)c1ccccc1F,.,-29.4,-19.7,2.8,.,.,.
CCOc1ccccc1NC(=O)c1nc(S(=O)(=O)Cc2ccccc2)ncc1Cl,.,34.4,51.1,98.8*,.,.,11.3
O=C(N/N=C/c1cc([N+](=O)[O-])ccc1O)c1cccc(N2CCCC2=O)c1,.,22.6,12.5,6.0,.,.,.
Cc1cc(NCc2ccccn2)n2ncc(-c3ccccc3)c2n1,0.1,-40.6,-154.8,83.8*,.,5.7,30.9*
COc1cc(CCC(=O)Nc2nnc(C)s2)cc(OC)c1OC,.,46.5,-53.3,47.8*,.,.,34.6*
COc1cc(C2=NOC(C(=O)NCc3ccco3)C2)cc(OC)c1OC (configuration not stated),43.5*,27.0,11.8,25.5*,6.3,51.0*,43.6*
O=C(NCCc1ccccc1)C1CC(=O)N(C2CCCC2)C1 (configuration not stated),.,-3.4,-2.7,3.8,.,.,.
CC(=O)/C=C/c1ccccc1O,2.2,-14.2,-24.8,5.5,-3.9,1.9,.
Cc1ccc2c(c1)C=CC(C)N2C(=O)c1ccccc1 (configuration not stated),1.3,7.4,18.5,-4.4,2.4,1.2,.
O=C(O)C1CCN(S(=O)(=O)c2cccc3nonc23)CC1,.,-40.0,0.2,-6.4,.,.,.
COC(=O)c1ccc(Cl)c(NS(=O)(=O)c2ccc3c(c2)OCCO3)c1,2.5,44.9,-33.8,28.4*,3.8,4.0,1.7
Cc1cc(C)n(-c2nc3ccccc3c(=O)n2OCC#N)n1,.,42.6,13.9,85.5*,.,.,51.8*
Cn1c(Cl)cnc1C1CC(=O)c2cc(Cl)ccc2O1 (configuration not stated),55.4*,-9.8,32.8,69.6*,26.6,49.8*,9.2
COc1ccc(/C=N/Nc2cc(C)nc(-n3nc(C)cc3C)n2)cc1,1.0,4.3,5.8,5.6,-5.0,4.8,.
Cn1c2ccccc2c2cc(C(=O)NNC(=O)CCl)sc21,22.4,12.2,-7.1,26.6*,-7.1,0.6,16.5
COCCCNC(=O)c1ccc2c(=O)n(Cc3ccc(Cl)cc3)c(=S)[nH]c2c1,.,-27.3,10.8,2.4,.,.,.
Cc1cc(NCc2ccccn2)n2ncc(-c3ccc(Cl)cc3)c2n1,-1.9,-14.3,-96.7,29.0*,.,0.1,30.4*
CC(=O)c1ccc(NC(=O)c2ccc([N+](=O)[O-])o2)cc1,.,-19.4,-355.4,32.2*,.,.,10.9
COc1ccc(CCNc2ncnc3sc(C)cc23)cc1OC,.,-38.4,77.4*,26.6*,.,.,26.6*
COc1cccc(C(=O)Nc2ccccc2)c1,3.0,-44.3,-122.5,2.2,-45.1,4.5,.
CCCCn1c(=O)[nH]c(=O)c2c1nc(Cn1ncc(Cl)c(Cl)c1=O)n2CCC,.,49.6,-106.0,101.7*,.,.,28.1*
O[C@@H](c1cc(C(F)(F)F)nc2c(C(F)(F)F)cccc12)[C@H]1CCCCN1,.,.,5.2,.,.,.,.
